# From PubChem BioAssay (NCATS)
# Records with an inconclusive call do not appear. Where a call stands in place of a potency, no number is given. Values without a mark were called inactive. Activity calls are given as the source filed them. Calls come from the whole dose curve; as a rule, active = well fitted curve in the direction sought with a large enough effect; inconclusive = small, poorly fitted or top-dose-only effect, or another doubt; inactive = no such curve, though single readings can be large; an effect the other way counts as inactive or inconclusive. Bridge positions count the residues as written; N and C are the ends. Square brackets hold non-standard residues; d marks the D form. Side chains are listed from the residue outwards. Peptide text beside a SMILES is read from it. * marks the point of attachment. Phg(4-OMe) = COc1ccc([C@H](N)C(=O)O)cc1; d(aIle) = CC[C@H](C)[C@@H](N)C(=O)O; d(aThr) = C[C@@H](O)[C@@H](N)C(=O)O; NMeF = CN[C@@H](Cc1ccccc1)C(=O)O; Isobutyryl = CC(C)C(=O)*
# Tests used:
# [1] = test system: Zika virus NS2B-NS3 protease (linked construct); experiment: Primary screen NINDS Rhodamine qHTS for Zika virus inhibitors (AID 1347160); note: nearly all actives have a fitted effect of over 55% in size; note: potency is the fitted concentration of half-maximal effect
# Summary of the method: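 Aprotinin served as in-plate control. Conditions: 25 nM linked NS2B-NS3, pH 8.0 Tris buffer, titrated compounds, 15 min preincubation and 15 min reaction with 1.5 microM Rhod110 substrate at room temperature.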
# [2] = UWB1.289-WTBRCA1 Cancer Cell Toxicity qHTS against the NCATS CANVASS Library (AID 1347354); note: potency is the fitted concentration of half-maximal effect
# Summary of the method: (§1)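 1000 cells/well, 4 h pre-incubation 37 °C/5% CO2; 11-pnt titration; 72 h; CellTiter-Glo 15 min RT, luminescence.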
# [3] = SDT Cancer Cell Toxicity qHTS against the NCATS CANVASS Library (AID 1347365); note: nearly all actives have a fitted effect of over 60% in size; note: potency is the fitted concentration of half-maximal effect;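 for activity change, negative = cytotoxicity: SDT canine glioma cells 500 per well in 1536 well plates; series mostly up to about 46 µM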
# Summary of the method: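 Luminescent ATP read-out (CellTiterGlo) after 72 hr compound exposure of dog glioma SDT cells, 500 per well. Eleven-point titrations; bortezomib titration run alongside as control.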
# [4] = qHTS for Inflammasome Signaling Inhibitors: IL-1-beta AlphaLISA screen against the NCATS CANVASS Library (AID 1347379);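 note: human THP-1 cells primed with LPS then triggered with ATP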;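 for potency: secreted IL-1B measured as AlphaLISA emission at 615 nm; potency is the fitted concentration of half-maximal effect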
# Summary of the method: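 THP-1, 1 hr compound pre-incubation, then LPS 250 ng/mL + ATP 1.25 mM (final); 16 hr total with compound; IL-1B AlphaLISA, ex 680/em 615 nm; 11-point qHTS, up to 57.5 uM final.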
# [5] = qHTS for Antimalaria activity screened against the NCATS CANVASS Library (AID 1347380); note: nearly all actives have a fitted effect of over 40% in size; note: potency is the fitted concentration of half-maximal effect
# Summary of the method: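 SYBR Green fluorescence (ex 485, em 535 nm) read after saponin/Triton lysis and 18 h further incubation; Dd2 asexual blood-stage parasites, 72 h compound exposure, 11-pt concentration series, 2.5% hematocrit, 0.3% parasitemia.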
# [6] = Vero-766 cells viability qHTS against the NCATS CANVASS Library: Counterscreen for Zika virus inhibition assay (AID 1347394); note: nearly all actives have a fitted effect of over 60% in size; note: potency is the fitted concentration of half-maximal effect; for activity change, negative = cytotoxic: series mostly up to about 46 µM
# Summary of the method: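 Counterscreen for toxicity: Vero 766 cells exposed 72 h to an 11-point compound series, viability by CellTiter-Glo.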
# [7] = J3T Cancer Cell Toxicity qHTS against the NCATS CANVASS Library (AID 1347371); note: potency is the fitted concentration of half-maximal effect;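 for activity change, negative = cytotoxicity: J3T is a canine glioma cancer cell line seeded at 500 cells per well; series mostly up to about 46 µM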
# Summary of the method: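 Dog glioma J3T, 500 cells/well; cpd 11-pt qHTS; 72 hr, 37C/5% CO2; CellTiterGlo ATP luminescence readout.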
# [8] = qHTS for inhibitors of Wild type Zika virus screened against the NCATS CANVASS Library (AID 1347396);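 note: ATP luminescence of surviving cells so rescue from viral cell killing; series mostly up to about 46 µM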
# Summary of the method: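 Vero 766 cells, 1000/well, o/n attach; cpds pin-transferred (11-pt qHTS); WT Zika added; 72 h, 37C, 5% CO2; CellTiter Glo lumi. Uninfected + vehicle = 100% inhibition.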
# [9] = COV-362 Cancer Cell Toxicity qHTS against the NCATS CANVASS Library (AID 1347352); note: potency is the fitted concentration of half-maximal effect; for activity change, negative = cytotoxicity: series mostly up to about 38 µM
# Summary of the method: as §1
# [10] = Confirmatory screen NINDS Rhodamine qHTS for Zika virus inhibitors (AID 1347161);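 note: purified Zika NS2B-NS3 protease with linked NS2B cofactor domain and Rhodamine110 peptide substrate; series mostly up to about 110 µM; nearly all actives have a fitted effect of over 60% in size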
# Summary of the method: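 qHTS dose-response: 25 nM linked protease, pH 8.0 Tris/Tween buffer, cpd titration, 15 min RT preinc, 1.5 microM Rhod110 peptide, 15 min reaction (~15% conversion), Ex480/Em540; 4-parameter Hill fit.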
compound,measurement,setting,value
O=C1CC2OCC=C3CN4C5CC3C2[C@@H]2N1c1ccccc1[C@]52C[C@@H]4C1=C[C@H]2C3CC4N(CC[C@@]45c4ccccc4N(C1=O)[C@@H]25)C/C3=C/CO (some centres undefined),Potency,[1],inactive
same,Potency,[2],inactive
same,Potency,[3],20.9 µM (active)
same,Potency,[4],24.3 µM (active)
same,Potency,[5],2.36 µM (active)
same,Potency,[6],inactive
C=CC(CCCCC)C1C(=O)NC(=O)C1C(=O)C1C2C(C)CC(C(=O)O)CC2CC1(O)C(=O)/C=C/C (centres undefined),Potency,[1],6.21 µM (active)
same,Potency,[2],inactive
same,Potency,[3],inactive
same,Potency,[7],inactive
same,Potency,[4],inactive
same,outcome,[8],inactive
CCC(=O)CCCCC[C@@H]1NC(=O)[C@H]2CCCCN2C(=O)[C@H](C(C)C)NC(=O)[C@H](Cc2cn(OC)c3ccccc23)NC1=O,Potency,[1],13.9 µM (active)
same,Potency,[7],11.8 µM (active)
same,Potency,[5],0.747 µM (active)
same,Potency,[6],5.88 µM (active)
CC(C)C[C@@H]1c2c(O)c(C=O)c(O)c(C=O)c2O[C@]2(C)C=C[C@@H](C(C)C)C[C@H]12,Potency,[1],13.9 µM (active)
same,Potency,[9],inactive
same,Potency,[2],inactive
same,Potency,[7],inactive
same,outcome,[8],inactive
C=C(C)CC[C@H](Cc1c(O)cc(O)c2c1O[C@H](c1ccc(O)cc1)CC2=O)C(=C)C,Potency,[1],15.6 µM (active)
same,Potency,[9],inactive
same,Potency,[4],inactive
same,Potency,[5],inactive
same,Potency,[6],18.6 µM (active)
COc1cc2c(c(O)c1O)C(=O)c1c(coc1C)C2=O,Potency,[1],3.11 µM (active)
same,Potency,[2],18.8 µM (active)
same,Potency,[7],26.4 µM (active)
same,Potency,[5],10.6 µM (active)
C/C=C/C1C=CC2CC(C)CC(C)C2C1C(=O)CC(=O)NC(CO)C/C=C/CCCCC (centres undefined),Potency,[1],11 µM (active)
same,Potency,[2],inactive
same,Potency,[7],inactive
same,Potency,[5],inactive
same,outcome,[8],inactive
CC(C)=CCC[C@]12c3cc4c(cc3CC[C@@]1(C)[C@H](C)CC[C@@H]2O)[nH]c1ccccc14,Potency,[1],24.7 µM (active)
same,Potency,[2],inactive
same,Potency,[7],inactive
same,Potency,[4],inactive
same,outcome,[8],inactive
C/C1=C/[C@@H](C)[C@H](O)[C@@H](O)/C=C/CC/C=C/C(=O)O[C@@H]1[C@H](C)C(=O)CCCC1CC(=O)NC(=O)C1,Potency,[1],inactive
same,Potency,[2],inactive
same,Potency,[3],20.9 µM (active)
same,Potency,[7],inactive
same,Potency,[4],inactive
same,Potency,[5],inactive
same,outcome,[8],inactive
C/C=C(/C)c1c(Cl)c(O)c(C)c2c1Oc1c(Cl)c(O)c(Cl)c(C)c1C(=O)O2,Potency,[1],1.96 µM (active)
same,Potency,[4],inactive
same,Potency,[5],inactive
same,Potency,[6],7.41 µM (active)
C[C@]12CCC[C@](C)(C(=O)O)[C@@H]1CC[C@@]1(C)c3cocc3CC[C@H]21,Potency,[1],15.6 µM (active)
same,Potency,[3],inactive
same,Potency,[4],inactive
same,Potency,[6],inactive
same,outcome,[8],inactive
C=CC(CCCCC)C1C(=O)NC(=O)C1C(=O)C1C(/C=C/C)C=CC2CC(C(=O)O)CC(C)C21 (centres undefined),Potency,[1],3.92 µM (active)
same,Potency,[9],inactive
same,Potency,[3],inactive
same,Potency,[6],23.4 µM (active)
COc1cc(O)c(C(=O)[C@@H]2[C@H](CC=C(C)C)C(C)=CC[C@H]2c2ccccc2)c(O)c1,Potency,[1],15.6 µM (active)
same,Potency,[7],inactive
same,Potency,[5],6.66 µM (active)
same,Potency,[6],23.4 µM (active)
COc1cc(C2OCC3C(c4ccc(O)c(OC)c4)OCC23)ccc1O (centres undefined),Potency,[1],inactive
same,"activity change, negative = cytotoxicity",[9],-3.45% [at 7.64 µM]
same,"activity change, negative = cytotoxic",[6],-3.52% [at 9.19 µM]
same,"activity change, negative = antiviral",[8],-5.5% [at 9.14 µM]
CC[C@H](C)[C@H]1NC(=O)[C@@H](NC(=O)C(C)C)[C@@H](C)OC(=O)[C@H](COC(=O)CNC(C)=O)NC(=O)[C@@H]([C@@H](C)O)NC(=O)[C@H](Cc2ccccc2)N(C)C(=O)[C@H](c2ccc(OC)cc2)NC1=O (Isobutyryl-T[d(aIle)][Phg(4-OMe)][NMeF][d(aThr)]S([Gly-Ac]); ester 1-C),Potency,[1],inactive
same,Potency,[9],inactive
same,Potency,[2],inactive
same,Potency,[3],inactive
same,Potency,[4],inactive
same,Potency,[5],inactive
C[C@H]1C=C[C@H]2CCCC[C@@H]2[C@H]1C(=O)[C@H]1CC2=C(C(=O)O)CCN2C1=O,Potency,[1],11 µM (active)
same,Potency,[9],inactive
same,Potency,[7],inactive
same,Potency,[5],inactive
same,Potency,[6],inactive
same,outcome,[8],inactive
CCCc1c2c([nH]c(=O)c1C)C(=O)c1[nH]c(=O)c(C)c(CCC)c1C2=O,Potency,[1],34.9 µM (active)
same,Potency,[9],7.47 µM (active)
same,Potency,[4],inactive
same,Potency,[5],11.8 µM (active)
same,Potency,[6],inactive
COC(=O)[C@@]12Oc3cccc(O)c3C(O)=C1C(=O)C[C@H](C)[C@H]2O,Potency,[9],inactive
same,Potency,[2],inactive
same,Potency,[7],inactive
same,Potency,[5],inactive
same,Potency,[6],inactive
CO/C=C/C(=O)c1cc2cnc3c(N)cc(=NC(=O)C(C)C)c([nH]1)c23,Potency,[1],17.5 µM (active)
same,Potency,[3],0.372 µM (active)
same,Potency,[7],0.743 µM (active)
same,Potency,[4],0.968 µM (active)
same,Potency,[5],inactive
same,Potency,[6],0.524 µM (active)
CCC(=O)N[C@@H](C[C@H](C)C(Cl)(Cl)Cl)C(=O)N1C(=O)C=C(OC)[C@@H]1C[C@H](C)CCl,Potency,[1],inactive
same,Potency,[3],inactive
same,Potency,[7],inactive
same,Potency,[4],inactive
same,Potency,[5],inactive
same,Potency,[6],inactive
same,outcome,[8],inactive
CCOC(=O)c1ccc(CN(Cc2ccc(Br)cc2)S(=O)(=O)c2cccc(C(F)(F)F)c2)cc1,Potency,[10],inactive
